These results are taken from the supplement of paper PMC10849652.

Common to all, as to assay: log2 fold change, soluble protein after heating vs DMSO (PISA); higher = thermal stabilisation; K562 cells, 10 uM, 30 min; active = over 0.2 and 3.5 SD of the protein, either way, in both replicates (recomputed)
Compound in assay [1]: C#Cc1cccc(Nc2ncnc3cc(OCCOC)c(OCCOC)cc23)c1 [erlotinib]
The method, boiled down:
(§1)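 Soluble protein was defined as the supernatant after 21,000xg for 90 min. It came from K562 cells at 2×10^6 cells/mL given 10 μM compound for 30 min, heated in aliquots for 3 min across 48°C-58°C, pooled, and extracted in PBS with 0.5% NP-40 at 4°C, and was quantified by TMTpro 16plex LC-MS/MS with equalised channel sums. Thermal stability against control samples, from duplicates, is reported as log2 fold change.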

Compound in assay [2]: C/C(=N\NC(=O)C1=CC(=CC=C1)S(=O)(=O)N2CCOCC2)/C3=C(C=CC(=C3)Cl)O
The essentials: as §1

Compound in assay [3]: C1=CC(=CC=C1C2=NC3=C(N2)C=C(C=C3)C(=O)N)OC4=CC=C(C=C4)Cl
The essentials: as §1

Compound in assay [4]: C1=CC2=C(C=CC(=C2)/C=C\3/C(=O)NC(=NCC4=CC=CS4)S3)N=C1
The method, boiled down:
as §1

Compound in assay [5]: C1=CC2=NC=CN=C2C=C1/C=C/3\C(=O)NC(=O)S3
The method, boiled down: as §1

Compound in assay [6]: C1=CC=C(C=C1)C2=NC(=C(N2)C3=CC=NC=C3)C4=CC(=C(C=C4)Cl)O
The essentials: as §1

Compound in assay [7]: C1=CC=C2C(=C1)C3=NNC4=CC=CC(=C43)C2=O
The method, boiled down: as §1

Compound in assay [8]: C1CCN(C1)C(=O)NC2=CC=CC(=C2)NC3=NC=C(C(=N3)NCCC4=CN=CN4)Br
The essentials: as §1

Compound in assay [9]: C1CN(CCC1(CC2=CC=C(C=C2)Cl)N)C3=NC=NC4=C3C=CN4
The method, boiled down: as §1

Compound in assay [10]: C1COCCN1CCN2C3=CC=CC=C3N=C2NC(=O)C4=CC(=CC=C4)[N+](=O)[O-] [IRAK-1-4 Inhibitor I]
The method, boiled down: as §1

Compound in assay [11]: C=CC(=O)N1CCC[C@@H](n2nc(-c3ccc(Oc4ccccc4)cc3)c3c(N)ncnc32)C1 [ibrutinib]
The essentials:
as §1

Compound in assay [12]: CC(=O)c1cnc2ccc(-c3cc(Cl)c(O)c(Cl)c3)nc2c1N[C@H]1CC[C@H](CN(C)C)CC1
The essentials:
as §1

Compound in assay [13]: CC(C)(C)Cn1c(N)nc2ccc(-c3[nH]c(C(C)(C)C)nc3-c3ccc(F)cc3)nc21 [ralimetinib]
The method, boiled down:
as §1

Compound in assay [14]: CC(C)C1=C2N=C(C=C(N2N=C1)NCC3=CC=CC=C3)NCCCCCCN
The essentials:
as §1

Compound in assay [15]: CC(C)C[C@@H](C=O)NC(=O)[C@H](CC(C)C)NC(=O)[C@H](CC(C)C)NC(=O)OCc1ccccc1
The essentials: as §1

Compound in assay [16]: CC(C)N(C[C@H]1O[C@@H](n2cnc3c(N)ncnc32)[C@H](O)[C@@H]1O)[C@H]1C[C@@H](CCc2nc3cc(C(C)(C)C)ccc3[nH]2)C1 [pinometostat]
The method, boiled down:
as §1

Compound in assay [17]: CC1=C(C(CC(=O)N1)C2=CC=C(C=C2)C(F)(F)F)C(=O)NC3=C(C=C4C(=C3)C=NN4)F
The essentials:
as §1

Compound in assay [18]: CC1=C(C2=C(C=C1)C(=O)C3=CC=CC=C3N2CCCN)C
The method, boiled down:
as §1

Compound in assay [19]: C1=CC(=C(C=C1Cl)C2=NC3=NC=CN=C3C(=N2)NC4=CC=NC=C4)F
The essentials:
as §1

Compound in assay [20]: CC(C)(O)CC(=O)NCCn1ccc2ncnc(Nc3ccc(Oc4cccc(C(F)(F)F)c4)c(Cl)c3)c21
The method, boiled down: as §1

Targets with a hit are over-represented here; the source holds about 7,900 in all. About 0.6% of all pairs of compound and target were hits. Values without a mark were called inactive.

Sequence of UniProt P29692 (P29692 whole entry, looked up): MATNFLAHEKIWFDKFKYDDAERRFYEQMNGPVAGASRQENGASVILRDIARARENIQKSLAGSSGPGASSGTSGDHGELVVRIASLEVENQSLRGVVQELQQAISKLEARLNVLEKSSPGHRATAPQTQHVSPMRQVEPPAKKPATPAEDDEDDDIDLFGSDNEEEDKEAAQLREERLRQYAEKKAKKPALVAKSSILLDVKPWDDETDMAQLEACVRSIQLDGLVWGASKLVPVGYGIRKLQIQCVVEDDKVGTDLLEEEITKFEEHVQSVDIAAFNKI
Sequence of UniProt Q3B7T1 (Q3B7T1 whole entry, looked up): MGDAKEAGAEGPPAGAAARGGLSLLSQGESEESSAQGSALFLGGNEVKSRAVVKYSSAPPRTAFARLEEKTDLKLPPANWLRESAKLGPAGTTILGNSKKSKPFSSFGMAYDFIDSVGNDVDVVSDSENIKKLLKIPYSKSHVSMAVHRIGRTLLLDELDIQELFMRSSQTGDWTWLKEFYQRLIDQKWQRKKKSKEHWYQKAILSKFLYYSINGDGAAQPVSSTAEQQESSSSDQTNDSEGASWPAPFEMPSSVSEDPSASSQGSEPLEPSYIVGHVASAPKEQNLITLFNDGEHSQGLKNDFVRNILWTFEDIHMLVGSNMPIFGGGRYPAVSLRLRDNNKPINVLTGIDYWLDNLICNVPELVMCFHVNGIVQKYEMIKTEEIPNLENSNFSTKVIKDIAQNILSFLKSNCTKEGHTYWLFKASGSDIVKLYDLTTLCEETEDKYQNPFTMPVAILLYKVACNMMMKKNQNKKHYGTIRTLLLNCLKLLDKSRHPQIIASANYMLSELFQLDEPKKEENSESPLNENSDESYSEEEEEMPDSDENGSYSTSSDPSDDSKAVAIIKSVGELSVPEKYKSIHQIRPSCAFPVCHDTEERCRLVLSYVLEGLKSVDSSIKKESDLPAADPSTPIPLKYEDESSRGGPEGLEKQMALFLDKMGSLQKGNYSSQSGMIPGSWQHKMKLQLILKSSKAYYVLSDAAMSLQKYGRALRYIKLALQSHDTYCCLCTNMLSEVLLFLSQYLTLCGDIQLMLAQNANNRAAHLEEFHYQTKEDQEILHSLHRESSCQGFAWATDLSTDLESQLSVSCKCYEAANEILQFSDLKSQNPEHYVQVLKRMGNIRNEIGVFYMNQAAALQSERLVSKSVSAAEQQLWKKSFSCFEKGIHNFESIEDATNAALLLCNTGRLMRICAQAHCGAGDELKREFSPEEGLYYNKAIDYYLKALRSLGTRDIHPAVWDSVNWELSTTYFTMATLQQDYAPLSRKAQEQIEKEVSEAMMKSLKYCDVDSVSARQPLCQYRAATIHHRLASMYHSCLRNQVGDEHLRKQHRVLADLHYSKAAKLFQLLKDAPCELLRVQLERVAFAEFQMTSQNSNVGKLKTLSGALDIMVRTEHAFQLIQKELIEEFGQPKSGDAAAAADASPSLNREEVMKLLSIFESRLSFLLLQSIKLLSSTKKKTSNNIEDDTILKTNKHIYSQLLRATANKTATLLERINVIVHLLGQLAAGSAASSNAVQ
Sequence of UniProt Q4LDG9 (Q4LDG9 whole entry, looked up): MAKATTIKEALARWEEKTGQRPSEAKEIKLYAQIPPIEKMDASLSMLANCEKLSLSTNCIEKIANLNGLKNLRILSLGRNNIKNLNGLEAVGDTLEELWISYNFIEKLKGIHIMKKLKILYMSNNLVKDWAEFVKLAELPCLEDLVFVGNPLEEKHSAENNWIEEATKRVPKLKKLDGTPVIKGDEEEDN
Sequence of UniProt Q16531 (Q16531 whole entry, looked up): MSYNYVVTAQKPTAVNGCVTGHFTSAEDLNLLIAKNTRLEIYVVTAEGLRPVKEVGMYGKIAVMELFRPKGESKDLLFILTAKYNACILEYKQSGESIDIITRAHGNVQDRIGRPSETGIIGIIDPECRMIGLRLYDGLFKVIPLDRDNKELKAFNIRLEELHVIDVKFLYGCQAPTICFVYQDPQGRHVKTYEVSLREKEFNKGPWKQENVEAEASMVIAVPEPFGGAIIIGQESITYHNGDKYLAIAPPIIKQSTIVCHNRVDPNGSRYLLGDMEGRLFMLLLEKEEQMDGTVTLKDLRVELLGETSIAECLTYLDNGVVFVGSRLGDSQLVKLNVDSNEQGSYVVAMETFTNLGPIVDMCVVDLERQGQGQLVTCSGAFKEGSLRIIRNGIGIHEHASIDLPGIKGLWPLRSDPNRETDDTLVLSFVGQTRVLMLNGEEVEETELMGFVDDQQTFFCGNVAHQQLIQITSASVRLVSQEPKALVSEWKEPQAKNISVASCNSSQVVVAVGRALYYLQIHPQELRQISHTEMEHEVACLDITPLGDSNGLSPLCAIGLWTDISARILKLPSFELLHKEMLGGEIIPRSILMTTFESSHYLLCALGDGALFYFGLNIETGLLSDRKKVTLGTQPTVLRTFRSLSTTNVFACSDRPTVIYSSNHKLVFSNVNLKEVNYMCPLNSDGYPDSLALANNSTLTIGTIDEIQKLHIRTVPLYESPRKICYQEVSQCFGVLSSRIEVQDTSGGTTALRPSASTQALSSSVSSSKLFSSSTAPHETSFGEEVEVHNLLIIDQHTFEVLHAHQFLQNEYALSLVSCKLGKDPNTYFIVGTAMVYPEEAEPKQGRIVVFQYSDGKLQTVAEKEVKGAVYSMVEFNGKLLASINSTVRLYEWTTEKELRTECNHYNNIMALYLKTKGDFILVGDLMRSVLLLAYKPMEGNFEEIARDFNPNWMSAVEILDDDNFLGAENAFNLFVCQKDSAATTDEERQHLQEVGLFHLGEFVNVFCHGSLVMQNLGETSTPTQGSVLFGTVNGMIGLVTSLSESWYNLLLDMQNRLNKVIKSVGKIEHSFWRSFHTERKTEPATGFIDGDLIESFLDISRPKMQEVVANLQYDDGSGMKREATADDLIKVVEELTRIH
Sequence of UniProt P80370 (P80370 whole entry, looked up): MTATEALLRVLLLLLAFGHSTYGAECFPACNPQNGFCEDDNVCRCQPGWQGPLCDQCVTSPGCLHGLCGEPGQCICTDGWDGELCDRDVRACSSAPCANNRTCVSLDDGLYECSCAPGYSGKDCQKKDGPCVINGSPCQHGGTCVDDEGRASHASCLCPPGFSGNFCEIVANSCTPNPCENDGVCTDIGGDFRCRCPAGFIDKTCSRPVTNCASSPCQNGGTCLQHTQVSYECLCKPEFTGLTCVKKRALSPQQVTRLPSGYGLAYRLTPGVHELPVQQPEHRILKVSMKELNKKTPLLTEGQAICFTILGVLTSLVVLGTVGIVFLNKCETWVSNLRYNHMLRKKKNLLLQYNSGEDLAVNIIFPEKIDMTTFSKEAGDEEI
Sequence of UniProt P25774 (P25774 whole entry, looked up): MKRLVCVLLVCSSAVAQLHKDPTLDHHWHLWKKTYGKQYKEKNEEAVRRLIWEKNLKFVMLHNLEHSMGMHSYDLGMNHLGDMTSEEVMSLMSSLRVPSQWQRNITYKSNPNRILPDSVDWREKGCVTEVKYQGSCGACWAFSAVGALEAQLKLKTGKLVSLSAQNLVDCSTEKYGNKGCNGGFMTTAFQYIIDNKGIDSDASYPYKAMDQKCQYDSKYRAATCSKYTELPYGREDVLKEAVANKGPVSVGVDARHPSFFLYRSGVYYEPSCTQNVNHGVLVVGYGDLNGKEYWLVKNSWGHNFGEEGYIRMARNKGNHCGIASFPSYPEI
Sequence of UniProt Q96PV7 (Q96PV7 whole entry, looked up): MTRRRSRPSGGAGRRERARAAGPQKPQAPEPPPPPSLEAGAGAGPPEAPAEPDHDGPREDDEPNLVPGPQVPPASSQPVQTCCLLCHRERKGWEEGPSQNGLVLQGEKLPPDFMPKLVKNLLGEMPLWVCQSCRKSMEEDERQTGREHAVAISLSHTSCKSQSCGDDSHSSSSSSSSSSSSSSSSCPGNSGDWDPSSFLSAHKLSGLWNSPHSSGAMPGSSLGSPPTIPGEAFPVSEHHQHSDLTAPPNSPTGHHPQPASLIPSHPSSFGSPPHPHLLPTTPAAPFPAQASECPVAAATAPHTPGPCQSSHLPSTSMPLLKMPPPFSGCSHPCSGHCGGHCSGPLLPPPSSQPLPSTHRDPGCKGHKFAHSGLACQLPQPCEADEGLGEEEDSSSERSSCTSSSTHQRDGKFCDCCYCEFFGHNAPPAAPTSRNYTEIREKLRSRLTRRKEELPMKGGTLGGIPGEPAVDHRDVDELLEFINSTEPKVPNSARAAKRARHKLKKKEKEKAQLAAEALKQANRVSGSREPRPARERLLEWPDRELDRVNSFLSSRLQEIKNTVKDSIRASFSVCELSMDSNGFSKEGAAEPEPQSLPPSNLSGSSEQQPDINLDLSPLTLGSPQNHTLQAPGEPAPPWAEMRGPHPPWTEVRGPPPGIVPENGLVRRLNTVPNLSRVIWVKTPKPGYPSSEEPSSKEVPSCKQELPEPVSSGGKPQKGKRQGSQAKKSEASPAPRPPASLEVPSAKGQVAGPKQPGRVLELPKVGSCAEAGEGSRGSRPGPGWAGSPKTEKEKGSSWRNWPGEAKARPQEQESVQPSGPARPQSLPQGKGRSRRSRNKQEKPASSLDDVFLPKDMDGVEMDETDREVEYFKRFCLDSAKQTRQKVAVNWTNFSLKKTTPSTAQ
Sequence of UniProt Q96C92 (Q96C92 whole entry, looked up): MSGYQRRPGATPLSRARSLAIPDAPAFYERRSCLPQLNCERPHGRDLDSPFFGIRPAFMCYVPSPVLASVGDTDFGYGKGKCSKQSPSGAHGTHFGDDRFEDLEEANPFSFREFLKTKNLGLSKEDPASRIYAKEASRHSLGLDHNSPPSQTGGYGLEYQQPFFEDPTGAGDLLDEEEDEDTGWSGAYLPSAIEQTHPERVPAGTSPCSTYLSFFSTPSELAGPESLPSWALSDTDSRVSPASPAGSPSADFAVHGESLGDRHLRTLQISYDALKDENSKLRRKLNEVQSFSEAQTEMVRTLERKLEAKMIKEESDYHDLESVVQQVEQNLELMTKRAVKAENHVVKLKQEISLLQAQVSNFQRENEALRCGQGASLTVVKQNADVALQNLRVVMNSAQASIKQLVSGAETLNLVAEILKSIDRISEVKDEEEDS

For the target DAXX (UniProt Q9UER7), the log2 fold change is 0.212 in assay [1]; -0.662 (active) in [2]; 0.037 in assay [3]; 0.072 in assay [4]; 0.012 in assay [5]; 0.055 in assay [6]. The log2 fold change in assay [7] was 0.009; in assay [8], -0.148; in assay [9] it was 0.224; in assay [10], 0.13; in [11] it was 0.091; in assay [12] it was 0.008. For the same target, the log2 fold change in [13] was 0.218; in assay [14], 0.243; in assay [15], 0.088; in assay [16] it was -0.049; in assay [17], 0.078; in assay [18], 0.078.

On to DHPS (UniProt M0R1T2), for which the log2 fold change in [5] is 0.099; in [11], 0.124.

Consider DDB1 isoform 2 (UniProt Q16531), for which the log2 fold change is 0.017 in [19], 0.205 in [5], -0.034 in [11] and 0.078 in assay [20].

As to CTSS (UniProt P25774), the log2 fold change is -0.215 in assay [6]; 0.144 in [8]; 0.545 in [9]; -0.023 in [10]; -0.026 in assay [13]; 0.12 in [15]. Moreover, the log2 fold change is -0.001 in assay [16] and 0.316 in [18].

Turning to EEF1D isoform 3 (UniProt P29692), the log2 fold change is -0.009 in assay [1]; 0.009 in [3]; -0.16 in assay [8]; -0.087 in assay [9]; -0.27 in assay [14]; 0.605 in assay [18].

Turning to EDRF1 (UniProt Q3B7T1), the log2 fold change was 0.066 in assay [1]; -0.038 in assay [19]; -0.119 in [3]; -0.017 in assay [5]; -0.033 in assay [6]; 0.068 in assay [11]. Besides, the log2 fold change is 0.04 in [13], 0.048 in assay [20], 0.004 in assay [14] and 0.066 in assay [15].

With ENTPD7 (UniProt Q9NQZ7), the log2 fold change was 0.096 in assay [1]; -0.028 in assay [19]; -0.181 in assay [3]; 0.063 in [5]; -0.042 in assay [8]; 0.037 in assay [9]. Also, the log2 fold change in assay [10] was -0.146; in [11], -0.013; in assay [20], 0.181; in assay [14] it was -0.043; in [16], -0.009; in assay [17] it was -0.022. Further, the log2 fold change in assay [18] was -0.016.

In the case of DNAL1 (UniProt Q4LDG9), the log2 fold change in assay [2] was -0.034; in [19], 0.053; in [4], -0.07; in assay [5], -0.654 (active); in assay [6], -0.113; in assay [7], 0.091. In addition, the log2 fold change in assay [10] was 0.012; in assay [11], -0.082; in assay [12], 0.042; in [13], 0.042; in assay [20], 0.183; in [15], 0.007. Moreover, the log2 fold change in assay [16] was 0.093.

Regarding FAM160A2 isoform 2 (UniProt Q8N612), the log2 fold change in assay [19] is 0.2; in assay [5], -0.012; in assay [6], -0.134; in assay [8], -0.071; in [9], 0.027; in [10] it was 0.029. Also, the log2 fold change in assay [11] was -0.003; in assay [13], -0.029; in [20], -0.326; in assay [15] it was 0.013; in [16], 0.004; in assay [17] it was -0.146. The log2 fold change in [18] is 0.102.

CTNNBL1 (UniProt Q8WYA6): the values for the log2 fold change in assay [5] and in [11] were -0.032 and 0.046, respectively.

As to DCP2 (UniProt Q8IU60), the log2 fold change is 0.176 in assay [2]; -0.117 in [19]; -0.118 in assay [4]; 0.021 in assay [6]; -0.073 in assay [7]; -0.134 in [8]. Moreover, the log2 fold change was -0.064 in assay [9]; -0.372 in [10]; -0.265 in assay [12]; 0.105 in assay [13]; 0.147 in assay [20]; 0.185 in assay [15]. For the same target, the figures for the log2 fold change in assay [16] and in [18] were 0.038 and -0.111, respectively.

For FADS1 (UniProt F5GYH4), the log2 fold change in assay [5] was 0.155; in [8], 0.057; in [9] it was 0.002; in [10], 0.02; in [11], -0.093; in [16], 0.075. In addition, the log2 fold change in assay [18] is -0.097.

As for DLK1 (UniProt P80370), the log2 fold change is 0.028 in assay [19], 0.023 in assay [10], -0.034 in assay [20] and 0.099 in assay [16].

With ENTR1 (UniProt Q96C92), the log2 fold change in [1] was -0.015; in assay [3] it was 0.043; in assay [14] it was -0.156.

For DDX46, A0A0C4DG89, the log2 fold change was 0.174 in assay [19], -0.123 in assay [20] and -0.005 in assay [17].

Take EPHX2 (UniProt E5RI53): the log2 fold change was 0.037 in assay [19], -0.082 in assay [5], 0.085 in [11] and 0.071 in assay [20].

Consider FAM193B (UniProt Q96PV7), for which the log2 fold change is -0.127 in assay [2]; -0.311 in assay [19]; -0.085 in assay [4]; 0.068 in assay [5]; -0.101 in assay [7]; -0.133 in [8]. Besides, the log2 fold change in [9] is -0.483; in assay [10], -0.049; in [11], -0.266; in [12], -0.03; in assay [20] it was -0.05; in [16], 0.112. The log2 fold change in assay [18] is -0.181.
